# MITF TRPM1 HTS = MITF TRPM1 promoter activation in melanoma cells. SK-MEL-5 TRPM1-promoter luciferase, 24 h; % of positive control, neutral wells = 0. activation, % at 12.5 µM. actives 0.75% (n = 300,000). AID 588334;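 active = mean activation of at least 80% with every replicate also reaching 80%; inconclusive = mean reaches 80% but some replicate falls short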;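 also: 0% = neutral control wells and 100% = parthenolide positive control wells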
# Wnt bcat act = activates Wnt/beta-catenin signaling in a reporter cell assay; activation, % at 9.35 µM; activator, plate reader; AID 743398; actives 1.2% (n = 300,000); in the data active = activation above about 30%, passing the limit was not always enough; inconclusive = no clear call, values can overlap the other calls;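 also: 0% = neutral control wells and 100% = positive control wells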
# PfHsp90 set2 = inhibits growth of yeast expressing Plasmodium falciparum Hsp90. S. cerevisiae expressing PfHsp90, BacTiter-Glo ATP, 48 h; yeast lacking PDR1 and PDR3 efflux regulators. inhibition, % at 9.4 µM. actives 0.32% (n = 310,000);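 active = every replicate shows inhibition above about 80%, whatever the replicate mean, limit read from the data; inconclusive = mean inhibition reaches the set limit but some replicate falls short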;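 also: 0% = DMSO neutral controls and 100% = 20 µM radicicol positive controls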
# N-glyco inh = N-linked glycosylation inhibition. actives 0.23% (n = 360,000). D54 ERlucT glycosylation luciferase reporter, 24 h; percent of 100 nM tunicamycin response. reporter increase, % at 12.5 µM;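 active = mean luciferase reporter signal, scaled so untreated is 0 and the glycosylation-blocking control 100, at or above a set limit in every replicate; inconclusive = mean reaches the limit but not every replicate does; inactive = mean below the limit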;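 also: luciferase carries N-glycosylation sites so blocking glycosylation raises the light; 0% = median of neutral control wells and 100% = median of 100 nM tunicamycin wells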
# MITF TRPM1 inh = reduces MITF-dependent TRPM1 promoter luciferase signal; inhibition, % at 12.5 µM; SK-MEL-5 TRPM1 promoter luciferase, 24 h; actives 0.83% (n = 330,000);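 active = mean inhibition across replicates of 60% or more, whatever share of single replicates reaches that level; inconclusive = some that reach 60%, reason not given; inactive = mean inhibition across replicates below 60%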
# NSD2 HMT inh = inhibitors of human histone methyltransferase NSD2; AID 743445; NSD2 peptide methylation, AlphaScreen, 120 min; inhibition, % at 12.5 µM; actives 0.54% (n = 310,000); in the data active = inhibition above about 50%
# An asterisk follows results filed as active; ? = inconclusive; nt = no result given. Rows were chosen to be rich in hits. Some 2.9% of all compounds tested hit in one or more screens of this group.
SMILES,MITF TRPM1 HTS,Wnt bcat act,PfHsp90 set2,N-glyco inh,MITF TRPM1 inh,NSD2 HMT inh
CSCCC(NC(=O)c1ccco1)C(=O)N(C)CC(=O)Nc1ccccc1Br (stereo not given),-6,-2,nt,0,5,0
C(=NN1CCCCCC1)c1ccc2c(c1)OCO2,23,33*,nt,-12,-16,1
CC(=O)N[C@@H](Cc1c[nH]c2ccccc12)C(=O)NCCc1ccc(S(N)(=O)=O)cc1,5,-2,2,2,-3,-7
N=c1c(S(=O)(=O)c2ccc(Cl)cc2)cc2c(=O)n3ccccc3nc2n1CCc1ccccc1,-11,-8,nt,50*,14,1
COC(=O)N(C)C[C@@H]1OCc2cnnn2CCCC(=O)N([C@@H](C)CO)C[C@H]1C,nt,-1,nt,0,nt,nt
O=C1C=C(N2CCN(c3ccccn3)CC2)C(=O)c2c(O)ccc(O)c21,-92,-2,-6,-5,92*,-15
COc1ccc(/C=C2\SC(=S)N(CCCC(=O)NNC(=O)c3ccccc3O)C2=O)cc1,-92,-3,4,-9,92*,1
COc1cc(C(=O)N/N=C(\C)c2ccccn2)cc(OC)c1OC,-37,-4,28,?,39,-2
Nc1ccc(Nc2ccccc2)c(S(=O)(=O)O)c1,0,-2,-11,2,-7,94*
CCC(C)NC(=O)c1ccc2c(Cl)c3c(nc2c1)CCC3 (stereo not given),56,42*,7,-6,-53,-1
Cc1ccc(Nc2nc(=O)c3cccnc3s2)c(Br)c1,nt,-2,17,-12,-17,-2
N/C(=N\OC(=O)Cc1cccs1)c1ccc(Cl)cc1,79,34*,-9,-2,-80,-3
CC1CC2(C)Oc3ccccc3CC2C(C)C1CNCCCN(C)C (stereo not given),-96,-3,-1,-7,97*,0
COC(=O)CN1C(=O)S/C(=C/c2cc(C)n(C)c2C)C1=O,70,?,nt,-4,-67,1
NC(=O)CC(NC(=O)Cc1ccc(Br)cc1)c1ccc(NC2CCCC2)c([N+](=O)[O-])c1 (stereo not given),40,-8,nt,38*,-37,nt
COC(=O)c1ccc2nc(C)cc(Nc3ccccc3C)c2c1,-5,0,-21,1,8,nt
O=C(Nc1ccc(Cl)c(Cl)c1)Nc1ccccn1,73,37*,-20,1,-64,-7
COc1ccc(C(=O)CSc2ncnc3nc[nH]c23)cc1,nt,4,14,-2,-13,-4
CCOc1ccc(-n2c(C)cc(C(=O)CCl)c2C)cc1,-70,-1,nt,41*,69*,-3
O=C(CN1CCN(c2nc(-c3ccccc3)cs2)CC1)Nc1ccc(F)cc1F,nt,nt,nt,nt,nt,0
c1ccc2sc(-c3ccncc3)nc2c1,70,42*,-30,2,-64,0
O=C(CN1C(=O)c2ccccc2S1(=O)=O)c1ccc2c(c1)OCCO2,nt,-16,9,-20,88*,0
Nc1ccc(-c2nc3ncccc3o2)c(O)c1,95*,18,-10,0,-93,-1
COC(=O)c1cn(C(=O)/C=C/c2ccc(OC)c(OC)c2)c2ccccc12,23,1,-7,36*,-20,nt
CN(C)N1C(=O)CC(N2CCCCC2)C1=O (stereo not given),-4,1,3,1,6,0
SMILES,MITF TRPM1 HTS,Wnt bcat act,PfHsp90 set2,N-glyco inh,MITF TRPM1 inh,NSD2 HMT inh
Cc1ccc(S(=O)(=O)Oc2ccc(N3C(=O)C4C5CCC(C5)C4C3=O)cc2)cc1 (stereo not given),10,-1,-30,-5,-10,-2
CC1(C)N=C(SCC(=O)Nc2ccc(Cl)cc2)C(c2ccc(Cl)cc2)=N1,3,0,110*,4,1,-2
O=C(Nc1nc(-c2ccccn2)cs1)C1COc2ccccc2O1 (stereo not given),-15,1,103*,-6,17,nt
CCN(CC)C(=O)CSc1nnc(-c2cccs2)o1,nt,nt,nt,nt,nt,-2
COCc1cc(C)nc(SCC(=O)Nc2cccc(C)c2C)c1C#N,0,-4,-4,-3,5,nt
COc1ccc(/C=C/c2c(-c3ccc(OC)cc3)oc3ccc(-c4ccc(OC)cc4)cc23)cc1,-6,-2,-1,3,8,nt
CC(=O)N1CSCC1C(=O)NNS(=O)(=O)c1ccccc1 (stereo not given),nt,1,nt,3,nt,-5
COc1ccc(OC)c(NC(=O)NCCc2cccc(Cl)c2)c1,-4,60*,22,-1,-1,-1
O=Cc1ccc(OCc2ccc3c(c2)OCO3)cc1,nt,16,4,-9,-29,-4
CCC(C)NC(=O)COc1ccc(OCc2ccccc2)cc1 (stereo not given),-12,6,-46,-1,11,-3
Cc1ccc(-c2nc3cc(Cl)ccc3o2)cc1,-1,nt,2,-4,2,7
COc1ccc([C@@]23Oc4cc(OC)cc(OC)c4[C@]2(O)[C@H](O)[C@H](C(=O)N(C)C)[C@H]3c2ccccc2)cc1,-64,-9,2,-20,66*,nt
O=C(Nc1ccccc1N1CCN(c2ccccc2)CC1)c1ccccc1,-16,42*,-17,-3,16,-4
O=C(NC(=S)Nc1ccccc1O)c1ccccc1Cl,31,-4,-13,-2,-30,0
CC(Sc1ccsc1[N+](=O)[O-])C(=O)NCc1ccco1 (stereo not given),20,nt,-4,-2,-19,8
COc1ccc(NC(=S)NC(=O)C2CCC2)cc1,31,38*,5,1,-30,4
CC1CCN(c2nc3ccc(C(=O)NCCCN4CCCCC4)cc3s2)CC1,-53,5,-14,-1,52,nt
O=C(O)CCC(=O)N1CCN(c2nc(-c3ccccc3Cl)c3cc(Br)ccc3n2)CC1,-12,nt,-4,3,13,-2
O=C(Nc1ccc(N=Nc2ccccc2)cc1)c1ccccc1Cl,121*,nt,0,-8,-118,-2
CC(=O)N1C[C@H]2CON(C)[C@H]2C[C@H]1c1ccccc1-c1ccccc1,nt,-2,nt,nt,nt,nt
Cc1nn(-c2ccccc2)c(C)c1/C=N\NC(=O)CSc1nc2ccccc2n1Cc1ccc(Cl)cc1,nt,nt,nt,nt,nt,-4
O=C(c1cc(-c2ccc(Cl)c(Cl)c2)on1)N1CCCCC1,104*,nt,3,-4,-95,-2
CC1CC(C)CN(C(=O)c2cc3cc(Br)cc(Br)c3o2)C1 (stereo not given),83*,1,8,-3,-74,-1
NC(=S)NN=C1c2cc(OCCN3CCOCC3)ccc2-c2ccc(OCCN3CCOCC3)cc21,-79,-5,7,1,79*,5
O=C(Nc1ccc(F)cc1F)c1cc2ccccc2oc1=O,nt,50*,2,-7,-48,-3
Cc1c(NC(=S)NC(=O)C2CCCCC2)c(=O)n(-c2ccccc2)n1C,-10,nt,20,1,15,-2
Cc1c(CCOC(=O)CC23CC4CC(CC(C)(C4)C2)C3)sc[n+]1CC(=O)c1ccccc1,-83,-6,7,0,84*,2

# Screens as filed in PubChem.
